Measurements: PubChem BioAssay AID1159580 (chemical genetic matrix, 2015)
Out of some 5,500 compounds screened, about 2,000 (36%) were called active. Roughly 18% stayed inconclusive and do not appear here. Cut-off read from the data, not from the text of the source: active = normalized growth mostly below about 0.91 (no sharp cut-off); inconclusive = no clear call, values can overlap the other calls; inactive = mostly above about 0.92. The list shows a part of the results.

Assay: chemical genetic growth profiling, strain panel (AID 1159580);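 note: tested at 20 µM; growth read once vehicle control cultures reached saturation at 30 °C; 1 = growth at the plate median or of vehicle wells; lower values mean less growth of the strain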
Settings: growth OD
[1] = S. cerevisiae deletion strains, locus YAL013W, strain DEP1, active compounds read low
[2] = S. cerevisiae deletion strains, locus YDR150W, strain NUM1, active compounds read low
[3] = S. cerevisiae deletion strains, locus YGR078C, strain PAC10, active compounds read low
[4] = S. cerevisiae deletion strains, locus YGR229C, strain SMI1, active compounds read low
[5] = S. cerevisiae deletion strains, locus YJR075W, strain HOC1, active compounds read low
[6] = S. cerevisiae deletion strains, locus YMR263W, strain SAP30, active compounds read low
[7] = S. cerevisiae deletion strains, locus YMR307W, strain GAS1, active compounds read low
[8] = S. cerevisiae deletion strains, locus YNL128W, strain TEP1, active compounds read low
[9] = S. cerevisiae deletion strains, locus YNL153C, strain GIM3, active compounds read low
[10] = S. cerevisiae deletion strains, locus YNL322C, strain KRE1, active compounds read low
[11] = S. cerevisiae deletion strains, locus YPL055C, strain LGE1, active compounds read low
[12] = S. cerevisiae deletion strains, locus YPL241C, strain CIN2, active compounds read low
[13] = S. cerevisiae deletion strains, locus YAL040C, strain CLN3, active compounds read low
[14] = S. cerevisiae deletion strains, locus YCL061C, strain MRC1 (second series), active compounds read low
[15] = S. cerevisiae deletion strains, locus YDR363W, strain ESC2, active compounds read low
[16] = S. cerevisiae deletion strains, locus YER002W, strain NOP16, active compounds read low
[17] = S. cerevisiae deletion strains, locus YNL175C, strain NOP13, active compounds read low
[18] = S. cerevisiae deletion strains, locus YNL197C, strain WHI3, active compounds read low
[19] = S. cerevisiae deletion strains, locus YNL224C, strain SQS1, active compounds read low
[20] = S. cerevisiae deletion strains, locus YOR083W, strain WHI5 (second series), active compounds read low

Measured: normalized growth

C#CCOS(=O)OC1CCCCC1Oc1ccc(C(C)(C)C)cc1 (stereo unspecified)
inactive: [1] 1.01 | S. cerevisiae deletion strains, locus YBR021W, strain FUR4, active compounds read low 1.03 | S. cerevisiae deletion strains, locus YBR229C, strain ROT2, active compounds read low 1.02 | S. cerevisiae deletion strains, locus YCL029C, strain bik1, active compounds read low 1.01 | S. cerevisiae deletion strains, locus YDL035C, strain GPR1, active compounds read low 1 | S. cerevisiae deletion strains, locus YDL074C, strain BRE1, active compounds read low 1.07 | S. cerevisiae deletion strains, locus YDL101C, strain DUN1, active compounds read low 1.02 | S. cerevisiae deletion strains, locus YDL134C, strain PPH21, active compounds read low 1.02 | S. cerevisiae deletion strains, locus YDL185W, strain tfp1, active compounds read low 0.982 | S. cerevisiae deletion strains, locus YDL192W, strain arf1, active compounds read low 1 | S. cerevisiae deletion strains, locus YDR101C, strain arx1, active compounds read low 0.987 | [2] 1.02 | S. cerevisiae deletion strains, locus YDR162C, strain NBP2, active compounds read low 1.02 | S. cerevisiae deletion strains, locus YDR318W, strain mcm21, active compounds read low 1 | S. cerevisiae deletion strains, locus YDR388W, active compounds read low 0.994 | S. cerevisiae deletion strains, locus YDR502C, strain sam2, active compounds read low 0.993 | S. cerevisiae deletion strains, locus YEL061C, strain CIN8, active compounds read low 1.01 | S. cerevisiae deletion strains, locus YER110C, active compounds read low 0.998 | S. cerevisiae deletion strains, locus YER155C, strain BEM2, active compounds read low 1.02 | S. cerevisiae deletion strains, locus YER167W, strain BCK2, active compounds read low 1.01 | S. cerevisiae deletion strains, locus YGL078C, strain dbp3, active compounds read low 0.977 | S. cerevisiae deletion strains, locus YGL086W, strain mad1, active compounds read low 1 | S. cerevisiae deletion strains, locus YGL248W, strain PDE1, active compounds read low 1.02 | [3] 1.02 | S. cerevisiae deletion strains, locus YGR135W, strain pre9, active compounds read low 1 | [4] 1.04 | S. cerevisiae deletion strains, locus YGR252W, strain gcn5, active compounds read low 0.987 | S. cerevisiae deletion strains, locus YHR030C, strain SLT2, active compounds read low 1.02 | S. cerevisiae deletion strains, locus YHR079C, strain IRE1 (second series), active compounds read low 0.994 | S. cerevisiae deletion strains, locus YHR094C, strain hxt1, active compounds read low 0.988 | S. cerevisiae deletion strains, locus YHR129C, strain ARP1, active compounds read low 1.02 | S. cerevisiae deletion strains, locus YHR200W, strain rpn10, active compounds read low 0.99 | S. cerevisiae deletion strains, locus YIL066C, strain RNR3, active compounds read low 1.02 | S. cerevisiae deletion strains, locus YIL073C, strain SPO22, active compounds read low 1.01 | S. cerevisiae deletion strains, locus YIL125W, strain kgd1, active compounds read low 0.988 | S. cerevisiae deletion strains, locus YIR030C, strain dcg1, active compounds read low 0.984 | S. cerevisiae deletion strains, locus YJL095W, strain BCK1, active compounds read low 1.02 | S. cerevisiae deletion strains, locus YJL134W, strain LCB3, active compounds read low 1.01 | S. cerevisiae deletion strains, locus YJL168C, strain set2, active compounds read low 0.989 | S. cerevisiae deletion strains, locus YJL187C, strain SWE1 (second series), active compounds read low 1.02 | S. cerevisiae deletion strains, locus YJR043C, strain POL32, active compounds read low 1.01 | [5] 1.04 | S. cerevisiae deletion strains, locus YKL009W, strain mrt4, active compounds read low 0.971 | S. cerevisiae deletion strains, locus YKL068W, active compounds read low 0.994 | S. cerevisiae deletion strains, locus YKL085W, strain MDH1 (second series), active compounds read low 0.988 | S. cerevisiae deletion strains, locus YKL085W, strain MDH1, active compounds read low 0.988 | S. cerevisiae deletion strains, locus YKL190W, strain CNB1, active compounds read low 1 | S. cerevisiae deletion strains, locus YKR001C, strain vps1, active compounds read low 0.993 | S. cerevisiae deletion strains, locus YLR039C, strain RIC1, active compounds read low 1.04 | S. cerevisiae deletion strains, locus YLR058C, strain SHM2, active compounds read low 1.02 | S. cerevisiae deletion strains, locus YLR102C, strain apc9, active compounds read low 0.983 | S. cerevisiae deletion strains, locus YLR262C, strain YPT6, active compounds read low 1.05 | S. cerevisiae deletion strains, locus YLR268W, strain sec22, active compounds read low 0.999 | S. cerevisiae deletion strains, locus YLR330W, strain CHS5, active compounds read low 1.02 | S. cerevisiae deletion strains, locus YLR342W, strain FKS1 (second series), active compounds read low 1.01 | S. cerevisiae deletion strains, locus YLR371W, strain rom2, active compounds read low 0.983 | S. cerevisiae deletion strains, locus YLR418C, strain cdc73, active compounds read low 1.02 | S. cerevisiae deletion strains, locus YML016C, strain PPZ1, active compounds read low 1.02 | S. cerevisiae deletion strains, locus YML032C, strain rad52, active compounds read low 0.986 | S. cerevisiae deletion strains, locus YML124C, strain tub3, active compounds read low 0.995 | S. cerevisiae deletion strains, locus YMR078C, strain ctf18, active compounds read low 0.996 | S. cerevisiae deletion strains, locus YMR223W, strain ubp8, active compounds read low 1 | [6] 1.03 | [7] 1.02 | S. cerevisiae deletion strains, locus YNL067W, strain RPL9B, active compounds read low 1.02 | [8] 1.02 | [9] 1.02 | S. cerevisiae deletion strains, locus YNL233W, strain BNI4, active compounds read low 1.03 | S. cerevisiae deletion strains, locus YNL250W, strain rad50, active compounds read low 0.992 | S. cerevisiae deletion strains, locus YNL271C, strain bni1, active compounds read low 0.978 | S. cerevisiae deletion strains, locus YNL298W, strain CLA4, active compounds read low 0.998 | S. cerevisiae deletion strains, locus YNL307C, strain MCK1, active compounds read low 0.992 | [10] 1.02 | S. cerevisiae deletion strains, locus YNR052C, strain pop2, active compounds read low 0.987 | S. cerevisiae deletion strains, locus YOL006C, strain TOP1, active compounds read low 1.07 | S. cerevisiae deletion strains, locus YOL012C, strain htz1 0.994 | S. cerevisiae deletion strains, locus YOL147C, strain pex11, active compounds read low 0.994 | S. cerevisiae deletion strains, locus YOR061W, strain CKA2, active compounds read low 1.01 | S. cerevisiae deletion strains, locus YOR069W, strain VPS5, active compounds read low 1 | S. cerevisiae deletion strains, locus YOR136W, strain idh2, active compounds read low 0.992 | S. cerevisiae deletion strains, locus YOR144C, strain elg1, active compounds read low 0.996 | S. cerevisiae deletion strains, locus YOR184W, strain ser1, active compounds read low 0.964 | S. cerevisiae deletion strains, locus YOR316C, strain cot1, active compounds read low 0.996 | [11] 1.05 | [12] 1.03 | S. cerevisiae deletion strains, locus YPR119W, strain clb2, active compounds read low 0.997 | S. cerevisiae deletion strains, locus YPR141C, strain kar3, active compounds read low 0.99 | S. cerevisiae deletion strains, locus YPR163C, strain tif3, active compounds read low 0.999 | S. cerevisiae deletion strains, locus YPR167C, strain met16, active compounds read low 0.994 | S. cerevisiae deletion strains, strain wtn01, active compounds read low 0.991 | S. cerevisiae strains, strain wild type, active compounds read low 1.01

CC(C)C[C@H](NC(=O)C1OC1C(=O)O)C(=O)NCCCCN=C(N)N (stereo partly specified)
inactive: [1] 1.01 | [13] 0.949 | [14] 0.993 | [2] 0.989 | [15] 1.01 | [16] 0.985 | [3] 0.988 | [4] 1.04 | [6] 0.997 | [8] 0.998 | [17] 0.984 | [18] 0.971 | [19] 1.01 | [20] 0.979 | [11] 1.02 | [12] 0.995

CC(=O)C(C)=O
inactive: [13] 1.01 | [14] 1.01 | [15] 1.03 | [16] 1 | [5] 1.02 | [17] 0.994 | [18] 1.03 | [19] 0.99 | [20] 1.02 | [11] 1.07

CC(=O)/C(C)=N\O
inactive: [13] 0.972 | [2] 0.972 | [15] 1.07 | [16] 0.994 | [3] 1 | [5] 0.987 | [7] 1.07 | [8] 0.983 | [9] 0.979 | [17] 0.978 | [18] 1 | [19] 1.01 | [10] 1 | [20] 0.986
